Experimental data reported in PMC4242493, “Sequence specificity incompletely defines the genome-wide occupancy of Myc”.

Each sequence was assayed against Myc;MaxL (Homo sapiens;Homo sapiens, UniProt P01106-1;P61244 1-439;1-160, |) (assay: universal protein-binding microarray (PBM); PBS-based mixture, 10 nM His-tagged protein dimer, 2% milk, 200 ng/uL BSA, 50 ng/uL salmon testes DNA, 0.02% TX-100; detection with Alexa 488 anti-His antibody;; high values mean tight binding). Conditions: protein: recombinant;recombinant; tags: C-terminal His-tag (pET21a);C-terminal His-tag (pET21a); copies: 1;1; dsDNA, one strand shown.
Chain of Myc;MaxL (P01106 16-454, chain 1 of 2): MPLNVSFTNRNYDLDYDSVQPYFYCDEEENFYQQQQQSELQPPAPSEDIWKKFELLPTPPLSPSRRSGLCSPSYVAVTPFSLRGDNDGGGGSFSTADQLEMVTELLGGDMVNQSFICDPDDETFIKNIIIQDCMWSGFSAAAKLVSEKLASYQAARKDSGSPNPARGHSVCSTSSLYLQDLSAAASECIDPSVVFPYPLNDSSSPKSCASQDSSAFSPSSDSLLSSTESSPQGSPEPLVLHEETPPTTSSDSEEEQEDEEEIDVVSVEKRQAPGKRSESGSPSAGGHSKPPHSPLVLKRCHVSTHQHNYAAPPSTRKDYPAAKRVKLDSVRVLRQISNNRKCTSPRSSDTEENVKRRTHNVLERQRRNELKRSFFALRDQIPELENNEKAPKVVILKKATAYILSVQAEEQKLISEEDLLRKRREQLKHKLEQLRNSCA
Chain of Myc;MaxL (P61244 whole entry, chain 2 of 2): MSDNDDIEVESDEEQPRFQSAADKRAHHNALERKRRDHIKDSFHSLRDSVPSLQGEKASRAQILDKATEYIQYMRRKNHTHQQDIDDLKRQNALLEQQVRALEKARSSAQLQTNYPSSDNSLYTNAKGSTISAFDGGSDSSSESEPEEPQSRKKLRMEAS
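Also: fluorescence intensity normalized to that of the highest-ranked 8-mer.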

Row | Sequence | binding signal [normalized occupancy]
1 | CCACGTGC | 0.978
2 | ACACGTGG | 0.895
3 | CACGTGTC | 0.761
4 | CACGTGGC | 0.927
5 | AGCACGTG | 0.947
6 | CACGTGGA | 0.81
7 | CACGTGCG | 0.798
8 | ACCACGTG | 0.875
9 | CACGTGGG | 0.757
10 | CACGTGCC | 0.732
11 | CCACGTGG | 0.959
12 | ACACGTGT | 0.833
13 | AACACGTG | 0.784
14 | ACACGTGC | 0.766
